# Screens deposited in PubChem by National Center for Advancing Translational Sciences (NCATS).
# Cycloheximide cs – affects cycloheximide protein synthesis inhibition readout, counter-screen | cell reporter, cycloheximide protein synthesis inhibition counterscreen | max response, % | 12% of 300,000 active; in the data active = max response mostly above about 13%, no sharp cut-off; inactive = mostly below about 14%; note: read at 38.3 µM for the half of the compounds with a filed dose; 0% is about no effect
# Shiga inhibitor – Shiga toxin inhibition. Vero cells, Shiga toxin protein synthesis inhibition reporter. inhibition, % at 38.7 µM. 9.2% of 290,000 active; in the data active = inhibition mostly above about 28%, no sharp cut-off; inactive = mostly below about 43%; note: 0% is about no effect
# Giardia FBPA inh – inhibitors of Giardia lamblia fructose-1,6-bisphosphate aldolase; purified Giardia FBPA; A8B2U2; 0.71% of 290,000 active; AID 2451; Potency, µM (top dose mostly 59.6 µM), without a hit: top-dose activity, negative = inhibition, hits mostly inhibitors; note: potency is the fitted concentration of half-maximal effect; % is set by controls: 0 for no effect and ±100 for the full control effect; nearly all actives have a fitted effect of over 55% in size
#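 40 nM FBPA preincubated 10 min at RT with compound (up to 57.5 uM final), then substrate plus GAPDH/TPI/NAD/arsenate coupling and diaphorase/resazurin added. Fluorescence read after 20 min at RT, 525/598 nm.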
# LmPK inhibitor – blocks Leishmania mexicana pyruvate kinase activity. Q27686. purified LmPK, Kinase-Glo ATP luminescence, 1 h. Potency, µM (titrated, usually from 57.5 µM), without a hit: at the top dose activity change, negative = inhibition, hits mostly inhibitors. 0.37% of 290,000 active. AID 1721; note: potency is the fitted concentration of half-maximal effect; % is set by controls: 0 for no effect and ±100 for the full control effect
# Target sequence (Q27686 whole entry, looked up): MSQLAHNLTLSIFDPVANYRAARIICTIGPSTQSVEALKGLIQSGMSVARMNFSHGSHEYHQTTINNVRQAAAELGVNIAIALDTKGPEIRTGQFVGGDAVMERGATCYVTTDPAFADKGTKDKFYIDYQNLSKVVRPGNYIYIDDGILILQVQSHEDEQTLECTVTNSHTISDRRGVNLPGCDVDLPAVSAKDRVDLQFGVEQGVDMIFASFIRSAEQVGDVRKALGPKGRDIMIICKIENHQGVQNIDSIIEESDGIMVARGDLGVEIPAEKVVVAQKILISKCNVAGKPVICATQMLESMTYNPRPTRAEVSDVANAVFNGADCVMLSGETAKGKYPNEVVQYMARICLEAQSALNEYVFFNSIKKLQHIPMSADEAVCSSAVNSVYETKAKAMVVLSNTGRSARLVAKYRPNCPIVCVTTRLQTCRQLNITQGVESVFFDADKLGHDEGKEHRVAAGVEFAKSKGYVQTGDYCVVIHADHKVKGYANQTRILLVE
#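 Pyruvate kinase activity monitored as ATP production (luciferase luminescence). Conditions: 0.1 nM enzyme, 0.5 mM PEP, 0.1 mM ADP, 1 h, RT; normalized against uninhibited and no-enzyme wells.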
# Tb PYK inh – inhibitors of Trypanosoma brucei pyruvate kinase; 0.12% of 410,000 active; TbPYK enzyme, Kinase-Glo Plus ATP luminescence, 45 min; Potency, µM (titrated, usually from 76.8 µM), for the others: at the top dose activity, negative = inhibition, actives largely listed as inhibitors; AID 624173; note: potency is the fitted concentration of half-maximal effect; % is set by controls: 0 for no effect and ±100 for the full control effect; nearly all actives have a fitted effect of over 50% in size
#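 Glycolytic pyruvate kinase of T. brucei was incubated with substrate, test compound and 130 uM ADP for 45 minutes at room temperature. Luminescent Kinase-Glo Plus signal was measured after 10 minutes.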
# RE007 growth inh – less growth of the S. pombe RE007 Vpr strain. S. pombe RE007 Vpr strain, BacTiter-Glo ATP luminescence, 24 h. Potency, µM (titrated, usually from 92.2 µM), inactives show top-dose activity change, negative = less growth, actives largely listed as inhibitors. 0.21% of 360,000 active. AID 651644; active = well fitted falling curve with a large enough effect; inconclusive = small, poorly fitted or top-dose-only effect; inactive = no such curve, though single readings can be large or run the other way; note: potency is the fitted concentration of half-maximal effect; % is set by controls: 0 for no effect and ±100 for the full control effect; nearly all actives have a fitted effect of over 50% in size
#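 Fission yeast RE007 carrying one integrated HIV-1 vpr copy, seeded at OD 0.01 in PMG+AL medium with 23 nL pinned compound. Grown 24 h at 30 degrees; viability read by BacTiter-Glo luminescence after 5 min.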
# Numbers without * were called inactive; ? = inconclusive; . = no result given; + = active, no number; [ ] = dose if it differs, or a comment. The full list was thinned out, with hits kept by preference. Unless noted, calls come from the whole dose curve; as a rule, active = well fitted curve in the direction sought with a large enough effect; inconclusive = small, poorly fitted or top-dose-only effect, or another doubt; inactive = no such curve, though single readings can be large; an effect the other way counts as inactive or inconclusive.
SMILES,Cycloheximide cs,Shiga inhibitor,Giardia FBPA inh,LmPK inhibitor,Tb PYK inh,RE007 growth inh
CCN(CC)c1ccc2nc3ccccc3[n+](CC)c2c1,-7.1,-8.8,-13.9%,?,?,2.82µM*
Cc1ccc(Cl)cc1NC(=O)C(C)n1nc(-c2ccccc2)ccc1=O (stereo not given),.,.,.,.,0.3%,.
CC1CCCN(c2nc(-c3cccnc3)nc3scc(-c4ccccc4)c23)C1 (stereo not given),20.9*,51.4*,9.8%,-0.7%,5.6%,10.1%
NS(=O)(=O)c1ccc(CCNC(=O)c2ccco2)cc1,7.7,-5.5,2.3%,-3.3%,-0.9%,-9.9%
CCOC(=O)c1ccc(NC(=S)NNC(C)(C)C)cc1,61.4*,83.8*,4.0%,3.0%,-22.2%,-14.3%
CCCS/C(N)=N/N=C/c1cc(C)ccc1O,41.5*,144.9*,1.2%,0.8%,1.4%,?
COc1cc(/C=N\NC(=O)c2ccc(Cl)cc2)ccc1Oc1ccc([N+](=O)[O-])cn1,6.8,32.9,8.7%,-2.6%,-11.1%,-6.0%
COc1ccc(-c2nc3c(Br)c(N)c(Br)cc3o2)cc1,9.5,19.1,?,22.4µM*,-2.5%,-9.3%
Cc1c(C(=O)N2c3ccccc3CC2C)oc2ccccc12 (stereo not given),41.6*,165.6*,.,-1.2%,5.2%,-15.2%
CCCNCc1cc(Br)ccc1OCC(=O)NCCc1ccccc1,-5.6,-8.4,0.1%,1.8%,-13.1%,-24.1%
COCCNC(=O)C(c1ccccc1)N(Cc1cccs1)C(=O)Cn1nnc2ccccc21 (stereo not given),-4.2,-12.1,5.6%,3.7%,-5.6%,6.1%
Cc1cc(NC(=O)Nc2ccccc2F)ccc1Br,55.0*,77.2*,-5.7%,-14.3%,-4.4%,-0.4%
Fc1ccc(-c2nnc(CSc3nnc4ccccn34)o2)cc1,39.6*,22.3,3.8%,-2.7%,8.0%,-28.1%
Cc1cc(=O)oc2cc(OCc3nnc(-c4ccccc4Br)o3)ccc12,-2.8,-13.6,0.3%,2.0%,26.7%,10.9%
CCc1ccc(S(=O)(=O)N2CCN(c3ccc(Cl)c(Cl)c3)CC2)cc1,.,.,.,.,-6.7%,.
COc1ccc(CCNC(=O)c2sc3cc(C)ccc3c2Cl)cc1,2.0,11.9,-0.2%,6.6%,-0.7%,16.6%
O=C(CSc1n[nH]c(-c2ccccc2)n1)c1ccccc1,51.8*,71.4*,-17.5%,-2.2%,-14.9%,1.9%
O=C(CNC(=S)NC(=O)C1CCCCC1)c1ccccc1,75.0*,114.4*,3.4%,-6.8%,-2.7%,11.2%
O=C(c1ccco1)N1CCN(C(c2ccccn2)c2nnnn2C2CCCC2)CC1 (stereo not given),36.6*,86.4*,2.5%,-6.9%,-8.4%,4.0%
COc1ccc(CCC(=O)N2CCCSC2=Nc2ccc(C(C)=O)cc2)cc1,20.9*,-0.8,1.8%,5.5%,0.6%,2.4%
CCOC(=O)c1cnc2c(-c3ccc(Cl)cc3)cnn2c1C,14.1*,31.9,3.4%,-3.2%,-3.8%,-11.0%
Cc1ccc(CNC(C)c2ccccc2)cc1 (stereo not given),-1.3,-1.9,-1.4%,-2.4%,-5.2%,11.4%
Cn1ccc(-c2ccccc2)n1,19.1*,12.5,2.6%,-10.8%,0.3%,-7.9%
COc1ccc(CCNC(=O)CCc2ccsc2)cc1OC,-1.9,-7.4,-0.7%,0.0%,0.4%,22.0%
COc1cc(SC)ccc1C(=O)NC(C)C,4.1,23.0,-4.9%,-0.8%,-5.6%,-3.0%
SMILES,Cycloheximide cs,Shiga inhibitor,Giardia FBPA inh,LmPK inhibitor,Tb PYK inh,RE007 growth inh
CCC(C(=O)OC)n1cnc2c(cnn2-c2ccc(F)cc2)c1=O (stereo not given),.,.,.,.,-0.6%,.
CCC(=O)Nc1c(C)nn(-c2ccc(C)c(C)c2)c1C,21.9*,65.2*,-1.1%,2.8%,-2.7%,-4.9%
O=[N+]([O-])c1ccccc1-c1nc(-c2ccc(Br)o2)no1,30.3*,88.4*,0.4%,1.7%,-10.7%,-28.2%
CCC(Sc1nc(C)cc(=O)[nH]1)C(=O)Nc1nc(-c2ccccc2)cs1 (stereo not given),31.0*,83.1,4.7%,6.7%,-4.5%,-10.9%
Cc1ccsc1CCN1C(=O)N(c2ccc(F)cc2)C(=O)C1CC(=O)Nc1ccccc1 (stereo not given),.,.,.,.,-0.3%,.
NNC(=O)c1ccc2[nH]c3c(c2c1)CCCC3,4.6,16.4,-6.1%,0.1%,-5.9%,-16.3%
Cc1cc([N+](=O)[O-])nn1CCCC(=O)Nc1cc(Cl)ccc1Cl,6.6,-1.5,-0.2%,0.5%,-1.8%,8.2%
CCc1nc(N2CCN(C(C)=O)CC2)c2c3c(sc2n1)CC(C(C)(C)C)CC3 (stereo not given),-0.5,-2.9,7.3%,1.0%,0.4%,7.0%
COc1cccc2c1C(=O)O/C2=C/c1ccc2c(c1)OCO2,43.1*,71.2*,-4.5%,-20.8%,.,.
COc1cccc(-c2csc(NNC(=O)c3cccs3)n2)c1,14.6,36.3,8.9%,-0.4%,-7.0%,30.9%
CCNC(=O)c1nn(-c2ccccc2C)nc1CO,.,.,.,.,3.0%,.
COc1c(C)cccc1C(=O)Nc1cccc2ccc(C)nc12,.,.,.,.,0.0%,.
Cn1c(=O)[nH]c(=O)c2c1nc(N/N=C/C(Br)=C/c1ccccc1)n2CCO,1.0,-11.2,?,-0.1%,6.0%,1.5%
CC1CCCCN1C(=O)c1cc2c(=O)n3ccccc3nc2s1 (stereo not given),9.6,51.9*,-8.7%,1.5%,5.6%,2.9%
CC(C)(C)NC(=O)N1CCN(c2nc3ccc(Cl)cc3s2)CC1,14.6,41.6*,1.8%,7.6%,-2.5%,-1.8%
COc1ccc(Cc2nc3ccc(C(=O)NCCc4ccc(OC)c(OC)c4)cc3o2)cc1,.,.,.,.,-3.1%,.
COc1cccc(OCCN2CCN(c3ncnc4c3cnn4-c3ccccc3)CC2)c1,17.9*,31.3,-0.1%,4.2%,-2.4%,6.6%
Nc1c2c(nc3sc4c(c13)CCCC4)CCCC2,26.0*,107.1*,-8.2%,-2.9%,-2.2%,-18.4%
COc1ccc2oc(=Nc3cccc(F)c3)c(C(N)=O)cc2c1,34.2*,72.8*,0.5%,-0.1%,-6.1%,-4.4%
Nc1nc(CSc2nc3ccccc3s2)nc(Nc2ccccc2)n1,20.7*,-13.6,-4.9%,5.2%,.,.
Cc1cc(C)c2c(=O)cc(C(=O)Nc3ccc(S(=O)(=O)Nc4nc(C)cc(C)n4)cc3)oc2c1,.,.,.,.,0.1%,.
CCC(CC)C(=O)Nc1ccc(Nc2ccccc2)cc1,18.8*,28.1,0.0%,3.0%,-7.4%,-3.9%
